Reference: PubChem BioAssay AID2642 (Johns Hopkins Ion Channel Center, 2010)
The whole screen tested about 310,000 compounds, of which about 3,900 (1.3%) were called active. The sample holds actives, similar compounds and a random draw of the others, so the mix is not that of the screen.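 The calls were made as follows: active = compounds whose thallium flux B-score, printed positive for inhibition, exceeds three library SD while starting fluorescence stays within three; inactive = the rest.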

The compounds below were run against Potassium voltage-gated channel subfamily KQT member 1 (Homo sapiens) (UniProt P51787) (assay: KCNQ1 potassium current blockers – cell-based, thallium flux, high-throughput, primary screen (AID 2642;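 also: channel opened by potassium depolarization with thallium stimulus after 20 min compound exposure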)). Conditions: CHO-K1 KCNQ1, FluxOR thallium flux fluorescence, at 10 µM; active compounds read high.
Potassium voltage-gated channel subfamily KQT member 1 (Homo sapiens), sequence (P51787 whole entry, looked up): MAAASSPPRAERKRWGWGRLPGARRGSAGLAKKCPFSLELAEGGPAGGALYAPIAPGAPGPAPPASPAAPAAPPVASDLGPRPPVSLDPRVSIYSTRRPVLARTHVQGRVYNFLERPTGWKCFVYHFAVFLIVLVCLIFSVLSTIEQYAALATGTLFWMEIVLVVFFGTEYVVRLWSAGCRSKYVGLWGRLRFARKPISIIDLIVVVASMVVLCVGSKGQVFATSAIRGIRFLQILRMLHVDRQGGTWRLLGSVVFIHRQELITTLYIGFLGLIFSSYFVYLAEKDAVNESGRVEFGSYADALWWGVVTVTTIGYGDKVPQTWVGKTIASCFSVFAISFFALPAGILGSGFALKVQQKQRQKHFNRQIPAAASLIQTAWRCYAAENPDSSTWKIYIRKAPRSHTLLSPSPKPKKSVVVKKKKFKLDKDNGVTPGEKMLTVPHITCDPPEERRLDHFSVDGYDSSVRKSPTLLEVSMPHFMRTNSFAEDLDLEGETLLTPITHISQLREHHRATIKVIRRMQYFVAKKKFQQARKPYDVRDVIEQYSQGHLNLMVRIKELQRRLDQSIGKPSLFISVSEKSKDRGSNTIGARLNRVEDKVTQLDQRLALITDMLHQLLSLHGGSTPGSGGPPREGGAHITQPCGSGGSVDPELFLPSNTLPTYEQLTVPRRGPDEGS
In the case of `Cc1cc(C)cc(NC(=O)CCN2C(=O)c3ccccc3C2=O)c1`, the B-score is reported as “inactive”. In the case of `CN1CCN(NC(=O)Nc2ccc(Br)cc2)CC1`, the B-score is reported as “inactive”. In the case of `COc1ccc(CC(=O)OC(C)C(=O)Nc2ccc(S(N)(=O)=O)cc2)cc1` (configuration not stated), the B-score is reported as “inactive”. `CCOC(=O)N1CCN(C(=O)C2CCN(S(=O)(=O)c3cc(Cl)ccc3OCC)CC2)CC1` was tested, and the B-score was “inactive”. In the case of `Cc1ccc(C)c(-n2cc(CN3CCN(C(=O)c4ncn[nH]4)CC3)c(-c3ccccc3)n2)c1`, the B-score is reported as “inactive”. With `COc1ccc(CCNC(=O)CN(c2ccccc2)S(C)(=O)=O)cc1` the B-score was “inactive”. With `Cc1ccc(C)c(NC(CC(=O)c2ccccc2)C(=O)OCC(=O)c2cccs2)c1` (configuration not stated) the B-score was “inactive”. With `O=C(NCCN1CCOCC1)/C(=C/c1ccc(F)cc1)NC(=O)c1ccccc1` the B-score was “inactive”. In the case of `COc1cc(OC)c(OC)cc1/C=N/Nc1ncnc2c1[nH]c1ccc(C)cc12`, the B-score is reported as “inactive”. In the case of `Cc1cc(C)cc(OCC(=O)Nc2ccc(S(=O)(=O)Nc3ccccn3)cc2)c1`, the B-score is reported as “inactive”. In the case of `CCn1cnc2scc(-c3ccc(C)c(C)c3)c2c1=O`, the B-score is reported as “inactive”. In the case of `CSC1=N/C(=C\C=C\c2cccs2)C(=O)S1`, the B-score is reported as “inactive”. `CCC(CC)C(=O)N1CCN(c2cccc(C)c2C)CC1` was tested, and the B-score was “inactive”. `COc1ccc(CCNCc2c(-c3ccccc3)n(C)c3ccccc23)cc1` was tested, and the B-score was 7 (active). In the case of `CCC(C)N1C(=O)S/C(=C/c2ccc(Sc3nc4ccccc4[nH]3)o2)C1=O` (configuration not stated), the B-score is reported as 13 (active). In the case of `COc1ccc(C)cc1NC(=O)NCCCCc1ccccc1`, the B-score is reported as “inactive”. For `O=C(N/N=C/c1c[nH]c2ccccc12)c1ccccc1O`, the B-score was “inactive”. For `Cc1nn(C)cc1N1C(=O)c2cccc3c(N)ccc(c23)C1=O`, the B-score was 22 (active). For `C=CCOc1cccc(C2C(C(=O)c3ccc(C)o3)=C(O)C(=O)N2CCCn2ccnc2)c1` (configuration not stated), the B-score was “inactive”. For `CCc1cc(C(c2ccccc2OC)N2CCOCC2)c(NC(=O)c2ccccc2)s1` (configuration not stated), the B-score was 7 (active). With `CC1(C)CC(N2CCN(C(c3ccccc3)c3ccccc3)CC2)=CC(=[N+]2CCCCC2)C1` the B-score was 9 (active). With `CC1CCN(C(=S)NC(=O)c2ccccc2Br)CC1` the B-score was “inactive”. For `CC(C)[C@H](NC(=O)N1CCn2c1nc1ccccc12)C(=O)NCc1ccc2c(c1)OCO2`, the B-score was “inactive”. In the case of `CCCc1cc(=S)n2c([nH]c3ccccc32)c1C#N`, the B-score is reported as 8 (active). `NC(=O)C1CCN(C(=O)c2cn(-c3ccccc3)nc2-c2cccnc2)CC1` was tested, and the B-score was “inactive”. With `CC(C)OC(=O)C(C#N)c1nc2ccccc2nc1N1CCN(Cc2ccccc2)CC1` (configuration not stated) the B-score was 7 (active). `COc1cc(C(=O)NCC(=O)N2CC=C(c3ccccc3)CC2)cc(OC)c1OC` was tested, and the B-score was “inactive”. For `Cc1nc(NC(=O)C2CCCCC2)sc1C`, the B-score was “inactive”. `Cn1c(=O)c2c(nc(N3CCOCC3)n2CCNC2=NCCC2)n(C)c1=O` was tested, and the B-score was “inactive”. With `COc1ccc2[nH]c(=O)c(C3c4cc(OC)c(OC)cc4CCN3C(=O)c3ccco3)cc2c1` (configuration not stated) the B-score was “inactive”. For `Cc1ccc(-c2nn(-c3ccccc3)cc2/C=N/NC(=O)c2ccc3c(c2)OCO3)cc1`, the B-score was 6 (active). With `COc1ccc(C)cc1NC(=S)Nc1ccccc1SC` the B-score was “inactive”. For `COc1ccccc1C1SCCN1C(=O)c1ccc([N+](=O)[O-])cc1` (configuration not stated), the B-score was “inactive”. In the case of `O=C(Nc1ccc2ccccc2c1)Nc1ccc2snnc2c1`, the B-score is reported as 8 (active). `COc1ccc(S(=O)(=O)N2CCCC2CNC(=O)C(=O)NC2CC2)cc1` (configuration not stated) was tested, and the B-score was “inactive”. With `COc1ccc(-c2oc(/N=C/N3CCCC3)c(C#N)c2-c2ccc(OC)cc2)cc1` the B-score was “inactive”. For `Cc1cc(/C=C2/SC(=O)N(CC(=O)N3CCCC3)C2=O)ccc1N1CCOCC1`, the B-score was “inactive”. With `COc1ccc(-c2cc(C(=O)Nc3ccccc3O)c3ccccc3n2)cc1` the B-score was “inactive”. `NS(=O)(=O)c1ccc(NC(=S)NC(=O)c2cccc(Br)c2)cc1` was tested, and the B-score was “inactive”. With `CC1(C)Cc2c(cnn2-c2cccc(F)c2)C(NC(=O)c2cc[n+]([O-])cc2)C1` (configuration not stated) the B-score was “inactive”. In the case of `CCc1ccc(CN(C)C(=O)C2CCC(=O)N(Cc3cccc(OC)c3)C2)nc1` (configuration not stated), the B-score is reported as “inactive”. With `C=CCC1(CC=C)CCCN1C(=O)c1cc(COc2ccc(-n3cncn3)cc2)on1` the B-score was 11 (active). `COc1ccc(CC(NC(C)=O)C(=O)NC2CCN(C(=O)c3ccc(Cl)cc3)CC2)cc1` (configuration not stated) was tested, and the B-score was “inactive”. `CC(=O)NCC(=O)NC1CCCc2c1cnn2-c1ccccc1F` (configuration not stated) was tested, and the B-score was “inactive”. In the case of `Cc1cccc(CSc2nnc(NC(=O)CSc3nnc(C)s3)s2)c1`, the B-score is reported as “inactive”. In the case of `CS(=O)(=O)c1ccc(Cl)c(NC(=O)COC(=O)c2cccc(S(=O)(=O)N3CCCC3)c2)c1`, the B-score is reported as “inactive”. For `Cc1ccccc1C(=O)NNC(=O)CN1C(=O)c2ccccc2C1=O`, the B-score was “inactive”. With `COc1cccc(NC(=O)CN(C)C(=O)CSCc2nc3scc(-c4cccs4)c3c(=O)[nH]2)c1` the B-score was “inactive”. For `CC(C)/C=N/NC(=O)c1cc(Br)ccc1O`, the B-score was “inactive”. `CC(C)OCCCNC(=O)c1cc(Sc2ccc(F)cc2)nc2ccccc12` was tested, and the B-score was “inactive”. With `CC(=O)C(C)n1cnc2scc(-c3ccc(C)cc3)c2c1=O` (configuration not stated) the B-score was “inactive”. For `CCOc1ccc(C(=O)NCC(=O)N2CCCCCCC2)cc1OCC`, the B-score was “inactive”. `CC(=O)Nc1ccc(N2CCOCC2)c(C(=O)Nc2cccc(C)c2)c1` was tested, and the B-score was “inactive”. `CCCCN(CC)CCNC(=O)CCNC(=O)Cn1ccc2ccccc2c1=O` was tested, and the B-score was “inactive”. `C=C(C)C(=O)Nc1cccc(C(C)=O)c1` was tested, and the B-score was “inactive”. `COc1cccc(NC(C)=[N+](C)CCNS(=O)(=O)c2ccc(Cl)cc2)c1` was tested, and the B-score was 6 (active). In the case of `CCCCCCOc1ccc(OC(=O)c2cccnc2)cc1`, the B-score is reported as “inactive”. With `Cc1cc(N2C(=O)C(O)=C(C(=O)c3ccc(C)o3)C2c2ccc(OCc3ccccc3)cc2)no1` (configuration not stated) the B-score was “inactive”. `O=C(Nc1ccccc1N1CCCC1)c1ccc2ccccc2c1` was tested, and the B-score was “inactive”. In the case of `O=C(NCCCN1CCOCC1)c1ccc2c(c1)N(Cc1cccc(F)c1)C(=O)c1ccccc1S2`, the B-score is reported as “inactive”. With `O=C1/C(=C/c2ccc(F)cc2)SC(=S)N1CCCC(=O)N1CCCCC1CCO` (configuration not stated) the B-score was “inactive”. In the case of `CCOc1ccc2ccccc2c1/C=N/NC(=O)c1c(C)cc(C)[nH]c1=O`, the B-score is reported as “inactive”. In the case of `CCOC(=O)N1CCN(C(=O)c2ccc(S(=O)(=O)Nc3cccc(C(F)(F)F)c3)cc2)CC1`, the B-score is reported as “inactive”. For `CCCCCCCCCCOC(=O)Cn1c(COc2cccc(OC)c2)[n+](C)c2ccccc21`, the B-score was 8 (active). In the case of `CCC(C)Sc1nnc(-c2c[nH]c3ccccc23)n1CCOC` (configuration not stated), the B-score is reported as “inactive”. For `COc1ccc(S(=O)(=O)N2CCCCCC2)cc1C(=O)OCC(=O)Nc1cc(C)on1`, the B-score was “inactive”. `Cc1cccc(NC(=O)c2cc([N+](=O)[O-])ccc2N2CCN(C)CC2)c1` was tested, and the B-score was “inactive”.
